Experimental data: ChEMBL document CHEMBL3433997, “St. Jude Leishmania screening dataset” (2016)

Tests used:
Format in all cases: functional
[1] = biological target: Solute carrier family 2, facilitated glucose transporter member 1 (Homo sapiens) (UniProt P11166); experiment: ST_JUDE_LEISH: Cytotoxicity at 2uM final concentration against transgenic Leishmania Mexicana promastigotes LmGLUT1 that are glucose transport deficient and complemented with the human glucose transporter GLUT1. Activity is measured by DNA content using SYBR green in vitro
Chain of Solute carrier family 2, facilitated glucose transporter member 1 (Homo sapiens) (P11166 whole entry): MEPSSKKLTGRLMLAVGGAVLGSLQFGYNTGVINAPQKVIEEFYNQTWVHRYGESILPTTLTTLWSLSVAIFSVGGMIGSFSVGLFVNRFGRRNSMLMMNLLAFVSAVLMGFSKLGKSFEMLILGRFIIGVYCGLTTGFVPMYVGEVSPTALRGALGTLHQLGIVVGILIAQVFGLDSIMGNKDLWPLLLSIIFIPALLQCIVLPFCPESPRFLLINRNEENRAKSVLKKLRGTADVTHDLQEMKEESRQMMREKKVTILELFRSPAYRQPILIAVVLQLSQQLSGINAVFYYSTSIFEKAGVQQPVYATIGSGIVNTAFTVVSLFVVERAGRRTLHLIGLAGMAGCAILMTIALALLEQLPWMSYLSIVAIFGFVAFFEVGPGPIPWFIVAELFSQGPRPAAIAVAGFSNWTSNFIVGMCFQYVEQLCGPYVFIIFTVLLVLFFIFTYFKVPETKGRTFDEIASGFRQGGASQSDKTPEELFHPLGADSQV

[2] = biological target: Hexose transporter 1 (Plasmodium falciparum) (UniProt O97467); experiment: ST_JUDE_LEISH: Cytotoxicity at 2uM final concentration against transgenic Leishmania Mexicana promastigotes LmPfHT that are glucose transport deficient and complemented with the Plasmodium falciparum hexose transporter. Activity is measured by DNA content using SYBR green in vitro
[3] = biological target: Glucose transporter (Leishmania mexicana) (UniProt O61059); experiment: ST_JUDE_LEISH: Cytotoxicity at 2uM final concentration against transgenic Leishmania Mexicana promastigotes LmGT2 that are glucose transport deficient and complemented with the L. Mexicana glucose transporter 2. Activity is measured by DNA content using SYBR green in vitro

| Structure (SMILES) | inhibition [1] [%] | inhibition [2] [%] | inhibition [3] [%] |
| --- | --- | --- | --- |
| CNC(=O)COc1cc(C)c(C2CCN(CCCCNC(=O)c3ccc(-c4ccc(C(F)(F)F)cc4)cc3)CC2)cc1C | 2.41 | 2.32 | 1.85 |
| CN1CCN(CCCN(Cc2csc(-c3ccc(CNCc4ccccc4)cc3)n2)S(=O)(=O)c2cccc3cccnc23)CC1 | 0.74 | 5.92 | 4.06 |
| COc1ccc(CNCc2ccc(F)cc2)cc1-c1ccc(S(=O)(=O)NCCN2CCCC2)s1 | 2.3 | 3.11 | 5.96 |
| CN(CCCCCN1CCC(NC(=O)Nc2ccc(Oc3ccccc3)cc2)C1)C(=O)/C=C/c1ccc(Cl)c(Cl)c1 (centres undefined) | 0 | 6.7 | -1.12 |
| CCCCc1ccc(C(=O)Nc2ccc3nc(N4CCN(CC)CC4)cc(C)c3c2)cc1 | -2.18 | -0.16 | -1.24 |
| CCOCc1cnc(C)nc1CNC(=O)c1c(C)[nH]c2ccc(C)cc12 | 0.96 | 0.7 | 1.12 |
| N#Cc1ccc(-c2nc(CO)c(C(=O)NCCCCN3CCC(c4ccc5c(c4OCC(N)=O)CCCC5)CC3)s2)cc1 | 1.02 | -1.06 | 1.74 |
| CCCc1cc(N2CCC(N3CCCC3)CC2)nc(Nc2ccc(Cl)cc2)n1 | -1.71 | 2.3 | 0.85 |
| O=C(c1ccc(Cl)cc1Cl)N1CCCC(C(F)(F)F)C1 (centres undefined) | 8.69 | 11.4 | 10.3 |
| Nc1nccc2ccc(-c3ccnc(NCc4cccnc4)n3)cc12 | 9.29 | 7.15 | 11.2 |
| Cc1cccc2nc(-c3ccc(-c4ccc(CN5CCC(C(N)=O)CC5)cc4)s3)[nH]c12 | 10.9 | 9.37 | 8.95 |
| C=CCOC(=O)N1CCC(CNCc2ccc(-c3ccc(-c4nc5ccccc5[nH]4)s3)cc2)C1 (centres undefined) | 5.91 | 6.02 | 5.42 |
| NC1CCCN(Cc2ccc(-c3cccc(-c4nc5ccccc5[nH]4)c3)cc2)C1 (centres undefined) | 3.53 | 4.34 | 4.25 |
| CCCCCC(C)C(C)c1cc(OC(N)=O)c2c(c1)OC(C)(C)C=C2c1ccncc1 (centres undefined) | -3.81 | -1.09 | -1.38 |
| O=C(Nc1ccc(I)cc1)N1CCc2sccc2C1CN1CCCCC1 (centres undefined) | 12.2 | 9.79 | 10.5 |
| CC(C)n1ncc2c3c(N)nc(N)nc3ccc21 | 1.85 | 1.69 | 2.51 |
| Cc1cc(Cl)ccc1OC(C)C(=O)N1CCc2ccccc21 (centres undefined) | -3.17 | 0.81 | -0.66 |

| Structure (SMILES) | inhibition [1] [%] | inhibition [2] [%] | inhibition [3] [%] |
| --- | --- | --- | --- |
| COc1cccc(-c2cc(C(F)(F)F)n3ncc(C(=O)Nc4cc(Cl)ccc4O)c3n2)c1 | 0.65 | 1.53 | -2.22 |
| CC1(C)N=C(N)N=C(Nc2ccc(Cl)cc2)N1 | 14.5 | 14.3 | 11.4 |
| CCCNCc1ccc(-c2ccc(CN(CCOC)C(=O)Cc3cccnc3)cc2)nc1 | 0.25 | 1.34 | 3.67 |
| CC[C@H]1CN(Cc2cccc(O)c2)CC[C@H]1CCCc1ccnc2ccc(O)cc12 | 4.31 | 4.23 | 3.98 |
| O=C(C1CCCCC1)N1CCOC(CCN2CCC(c3ccccc3)CC2)(c2ccc(Cl)c(Cl)c2)C1 (centres undefined) | 15.2 | 16.1 | 13.5 |
| O=C(/C=C/c1ccc(Cl)c(Cl)c1)NCCCCCN1CCC(NC(=O)Nc2ccc([N+](=O)[O-])cc2)CC1 | -0.34 | 1.11 | -0.43 |
| Cc1ccoc1C(=O)Nc1cccc(-c2cccc(-c3nc4ccccc4[nH]3)c2)c1 | 12.3 | 6.56 | 5.58 |
| COc1ccc(CCN2CCC(Nc3nc4ccccc4n3CCc3ccc(OC)cc3)CC2)cc1 | 4.38 | -1.39 | 12.5 |
| CSc1ccc(CN2CCC(NC(=O)c3ccc(-c4cccc(C(F)(F)F)c4)s3)CC2)cc1 | 3.18 | 0.48 | 3.3 |
| CCCCNCc1ccc(-c2nc(CN(CCCn3ccnc3)C(=O)NC3CC3c3ccccc3)cs2)cc1 (centres undefined) | 3.77 | 3.79 | 4.29 |
| Nc1nc(N)c2c(ccc3c2cnn3Cc2cccnc2)n1 | 39.8 | 51.2 | 38.1 |
| CCOc1ccc(NC(=O)c2ccc(NCCCN3CC(C)CC(C)C3)c([N+](=O)[O-])c2)cc1 (centres undefined) | 2.9 | 0.9 | 1.09 |
| O=C(/C=C/c1ccc(Cl)c(Cl)c1)NCCCCCN1CCC(CCNC(=O)/C=C/c2ccc(Cl)c(Cl)c2)CC1 | 1.63 | -0.93 | 0.87 |
| COc1ccc(C(=O)C2CC2CN(C)CC(O)c2cc(C)c(OC)cc2C)cc1 (centres undefined) | 8.26 | 7.67 | 6.57 |
| COc1ccc(-c2onc(C(F)(F)F)c2-c2cc3ccccc3o2)c(O)c1 | 0.61 | 0.82 | 0.58 |
| COc1cc(OC)cc(-c2nn(-c3ccc([N+](=O)[O-])cc3Cl)c(=S)n2Cc2ccco2)c1 | -1.56 | -0.65 | 2.4 |
